Reference: the supplement of paper PMC6555819

These sequences were tested on PXR homodimer (NR concentration 270 nM) (assay: PBM binding z-score (relative to random genomic background probes); higher = stronger binding; sequences stand for … in GC…GCGATTGACAGCGTAGAATGAAGG).
Outline: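 The probes on custom Agilent 4×180K protein-binding microarrays were double-stranded, with 34-nt variable regions bearing direct-repeat seeds, single-nucleotide variants, half-site ablations and random human genomic background sequences. Incubation lasted 1 h with ligand-free nuclear receptor dimers in PBS pH 7.4, 2% milk, 0.02% Triton X-100, 1 mM DTT, 0.2 mg/mL BSA and 0.4 mg/ml salmon testes DNA. Antibodies against each partner (one per run) detected bound dimers, and fluorescence scans were regression-normalized. Binding z-scores take the random background probes as reference.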
ATCTCTAGGTAAGACACAGTTCAGTGAAGAACGC was tested, and the PBM binding z-score was 1.06.
Work on CCGACTGGGGCAAGGTTACGATAACGCACAGCCA yielded a PBM binding z-score of -0.626.
AATACAGGGTCACTAGTCCAGAGTAGGTACGAAT gave a PBM binding z-score of 0.58.
ACTTACTGGTCAACGAGGTTATAGCACGCGTATA gave a PBM binding z-score of 0.901.
Work on TAGCCTAGGTCATTCAGCGGCCAGTATAGAAAGC yielded a PBM binding z-score of -0.494.
In the case of CCTACTGGGCCATCAGGTCATTCATATCAACGTT, the PBM binding z-score is reported as 1.07.
With CCTACTGGCCCATTCAGAGGTCATTGATCATATG the PBM binding z-score was 2.7.
With GCTTGTAGTTCAAGGTTAAGAAAGACTAAGCTAA the PBM binding z-score was 0.883.
For TCTAGTTGGTCACTGAGGTCACACACGACGGGTA, the PBM binding z-score was 2.81.
Work on ACTGACGGGTCAACGAGGTTATAGCACGCGTATA yielded a PBM binding z-score of 2.3.
ATCTCTAGGTAAGACGCAGTTCAGTGAAGAACGC showed a PBM binding z-score of 0.389.
With GGAATGAGGGCAAAGTTGATAGCATCTGTCGACG the PBM binding z-score was 0.53.
In the case of CGTCCAAGGTCAAGGTCAGTAAAAGAGACTCGAA, the PBM binding z-score is reported as 1.84.
TCTATTAGTTGATTAGGGCTACCGAAACAGCGGA showed a PBM binding z-score of 0.128.
Sequence TCTAGTTGGTCAAAGATCACACACTCGAAATGCG has a PBM binding z-score of 0.547.
AGTCAGAGTTCAGGACGAGGTAACGTAAAGCACG showed a PBM binding z-score of 1.88.
Sequence CGAACTAGGTCACGGACAGTGAATCTCCGCACGC has a PBM binding z-score of -0.165.
In the case of TCATATAGGTAAAAGCTAGGTGAAAGTCCGATCT, the PBM binding z-score is reported as 0.0441.
In the case of TCGAGTAGGTAACCAATGGGGCATTCAGCTTTCT, the PBM binding z-score is reported as -0.877.
In the case of TCGAGTAGGTTAGCAATGGGGCATTCAGCTTTCT, the PBM binding z-score is reported as -0.747.
ATGTCTAGGTAACCAAGTTCAGTGAATGCCGAAC gave a PBM binding z-score of 1.53.
TCTATTAGTTGAAGGGCAAGCGACGAGTCCGTTT gave a PBM binding z-score of 0.859.
For TCTGCGAGGTCAGTTGGTCAGCTAACGAGCTGCC, the PBM binding z-score was 0.146.
For AGAATGAGGTTACCAAAGATCCGGGAAACGCTTG, the PBM binding z-score was -0.0527.
In the case of GCTAGCAGGCCATTTGGGTCACTCCATGACGGGC, the PBM binding z-score is reported as -0.146.
CTCGAAAGGTCGGTTGAGGTGAGGATACGGATAA gave a PBM binding z-score of 0.154.
Sequence CCTATTAGTTGACCATAATGGCAACCGAAGCTCG has a PBM binding z-score of 1.05.
CCTACTGGACCACGAAAGGTCATTGATTCAGTGA was tested, and the PBM binding z-score was 2.09.
Sequence CTTCAAAGTTCAAGGTAACGTAACAGAAAGCAGC has a PBM binding z-score of 2.67.
In the case of TCGAGTAGGTTACCAATCGGGCATTCAGCTTTCT, the PBM binding z-score is reported as -0.753.
Work on AGAACGAGGGCAATGAGATGATAGCACGGGTGGC yielded a PBM binding z-score of 0.0572.
Sequence CCGAGTAGGTTTTGGGGCATTCAGGCAACGGTGA has a PBM binding z-score of -0.0267.
CCTATTAGTTGACCATAAGTGCAACCGAAGCTCG was tested, and the PBM binding z-score was 1.66.
Work on TCATATAGGTAAATGCTAGGTGAAAGTTCGATCT yielded a PBM binding z-score of 0.91.
In the case of CGTCCAAGGTCAGAGCGGTCAGTGAATGCCGAGT, the PBM binding z-score is reported as 2.78.
TAGCCTAGGTCCTGGGCCAGTATACCACGCGAAC showed a PBM binding z-score of -0.893.
In the case of GGAACGACGGCAAAGTTGATAGCATCTGTCGACG, the PBM binding z-score is reported as -0.756.
GTACCAAGGTGAGTAGGTCGTTGATGAGTAGGCG gave a PBM binding z-score of 0.0427.
With CGAACTAGGTCCAGGACAGTGAATCTCCGCACGC the PBM binding z-score was -0.312.
